Results reported in PubChem BioAssay AID504400 (The Scripps Research Institute Molecular Screening Center, 2011).
Unmarked numbers belong to inactive results. No rule for the calls is given here.

System: Potassium Channel [KATP]
Assay: CYP450 and receptor off-target profile – biochemical, Ricerca HitProfilingScreen, selectivity assay for S1P4 agonist project, late-stage follow-up (AID 504400)
Conditions: Ricerca radioligand binding/enzyme panel plus CYP450, at 10 µM, stronger effect = higher value

SMILES: Clc1ccc(OCCOc2ccc(Br)nc2Br)c(Cl)c1
- inhibition: 20%
